For some assays here: Results with a measured potency or affinity are listed apart.
Assays:
Parameters in all cases: scale not given: direction of the effect not stated beside the values
[1] = molecular target: Protein translocase subunit SecA (Escherichia coli (strain K12)) (UniProt P10408); assay: Assay to Identify E. coli SecA ATPase Inhibitors; assay type: functional; details: 30 µM
[2] = molecular target: T1, Ubiquitin-activating enzyme e1, putative (Leishmania donovani (strain BPK282A1)) (UniProt E9BSI1); assay: Leishmania donovani Ubiquitin Activating Enzyme (LdE1); assay type: functional; details: 30 µM
T1 sequence (whole entry): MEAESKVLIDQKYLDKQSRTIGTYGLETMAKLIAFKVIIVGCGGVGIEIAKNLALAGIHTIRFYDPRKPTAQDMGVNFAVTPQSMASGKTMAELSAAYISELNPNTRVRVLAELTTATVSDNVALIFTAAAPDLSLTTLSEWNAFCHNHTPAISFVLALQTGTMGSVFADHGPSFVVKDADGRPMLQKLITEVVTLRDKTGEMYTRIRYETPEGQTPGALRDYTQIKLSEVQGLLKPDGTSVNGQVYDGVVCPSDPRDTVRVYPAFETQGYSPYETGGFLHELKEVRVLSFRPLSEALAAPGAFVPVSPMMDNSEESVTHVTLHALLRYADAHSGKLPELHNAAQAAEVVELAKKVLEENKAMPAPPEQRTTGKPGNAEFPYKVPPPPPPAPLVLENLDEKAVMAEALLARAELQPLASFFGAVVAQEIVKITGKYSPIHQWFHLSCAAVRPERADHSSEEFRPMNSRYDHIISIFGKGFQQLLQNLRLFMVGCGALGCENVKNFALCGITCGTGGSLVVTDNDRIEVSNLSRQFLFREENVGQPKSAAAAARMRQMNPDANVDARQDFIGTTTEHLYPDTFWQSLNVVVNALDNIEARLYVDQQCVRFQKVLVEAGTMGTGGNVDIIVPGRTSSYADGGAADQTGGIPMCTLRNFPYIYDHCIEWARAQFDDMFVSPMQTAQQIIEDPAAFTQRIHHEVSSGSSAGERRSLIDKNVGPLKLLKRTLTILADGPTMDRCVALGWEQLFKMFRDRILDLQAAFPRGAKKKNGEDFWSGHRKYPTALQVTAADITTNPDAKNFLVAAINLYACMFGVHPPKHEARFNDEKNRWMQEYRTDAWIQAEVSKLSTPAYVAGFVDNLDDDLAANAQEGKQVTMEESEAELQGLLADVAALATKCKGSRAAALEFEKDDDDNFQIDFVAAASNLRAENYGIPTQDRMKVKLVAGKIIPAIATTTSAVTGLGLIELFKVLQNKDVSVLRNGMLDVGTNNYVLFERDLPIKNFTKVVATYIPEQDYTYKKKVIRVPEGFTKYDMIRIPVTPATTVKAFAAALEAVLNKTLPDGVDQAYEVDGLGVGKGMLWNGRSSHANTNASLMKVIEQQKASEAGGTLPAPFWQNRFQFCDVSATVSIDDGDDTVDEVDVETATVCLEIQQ

[3] = molecular target: Sialic acid-binding Ig-like lectin 9 (Homo sapiens) (UniProt Q9Y336); assay: Hs-Siglec9 ALPHAscreen SOP 20170721; details: 10 µM
Trypanosoma cruzi = assay: Trypanosoma cruzi phosphomannomutase and mannose-1-phosphate guanylyltransferase assay; assay type: functional; details: 10 µM
[4] = molecular target: T2, Arginase-2, mitochondrial (Homo sapiens) (UniProt P78540); assay: in vitro enzyme assay to detect the production of urea directly proportional to the activity of Arginase II; assay type: functional; details: 33.3 µM; further: in the data most compounds retested in dose-response had high values
T2 sequence (whole entry): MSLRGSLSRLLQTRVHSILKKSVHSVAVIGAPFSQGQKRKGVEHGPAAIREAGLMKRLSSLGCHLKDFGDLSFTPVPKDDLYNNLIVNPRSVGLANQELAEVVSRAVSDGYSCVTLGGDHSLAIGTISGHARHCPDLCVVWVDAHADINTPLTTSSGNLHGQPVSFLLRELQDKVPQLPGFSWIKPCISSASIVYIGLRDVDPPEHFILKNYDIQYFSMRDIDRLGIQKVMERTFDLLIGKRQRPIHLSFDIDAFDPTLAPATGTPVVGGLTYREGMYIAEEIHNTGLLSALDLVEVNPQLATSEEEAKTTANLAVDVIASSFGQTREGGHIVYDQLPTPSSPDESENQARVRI

[5] = molecular target: T3, Proteasome subunit beta (Trypanosoma cruzi) (UniProt O96673); assay: Trypanosoma cruzi proteasome chymotrypsin-like activity (TcProtChymo) assay.; further: in the data most compounds retested in dose-response had high values; assay type: functional; details: 9.37 µM
T3 sequence (whole entry): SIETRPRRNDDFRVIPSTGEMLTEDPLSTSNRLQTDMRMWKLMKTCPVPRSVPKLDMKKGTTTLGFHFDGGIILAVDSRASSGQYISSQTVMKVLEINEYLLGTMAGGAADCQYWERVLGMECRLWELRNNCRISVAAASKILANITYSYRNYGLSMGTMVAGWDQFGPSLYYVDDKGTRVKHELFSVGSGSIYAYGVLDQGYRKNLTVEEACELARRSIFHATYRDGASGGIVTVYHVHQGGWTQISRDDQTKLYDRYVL

Homo sapiens = species on record: Homo sapiens; assay: To identify inhibition of the IFN signalling (Jak-Stat) pathway via expression of an eGFP reporter gene under the control of an IFN-stimulated response element (ISRE) containing MxA promoter.; assay type: functional; details: 30 µM
[6] = molecular target: T4, Tyrosyl-tRNA synthetase, putative (Trypanosoma cruzi (strain CL Brener)) (UniProt Q4DSP6); assay: Trypanosoma cruzi tyrosyl tRNA synthetase (TcYRS) _High Tyrosine SOP; assay type: functional; details: 30 µM; further: in the data most compounds retested in dose-response had high values
T4 sequence (whole entry): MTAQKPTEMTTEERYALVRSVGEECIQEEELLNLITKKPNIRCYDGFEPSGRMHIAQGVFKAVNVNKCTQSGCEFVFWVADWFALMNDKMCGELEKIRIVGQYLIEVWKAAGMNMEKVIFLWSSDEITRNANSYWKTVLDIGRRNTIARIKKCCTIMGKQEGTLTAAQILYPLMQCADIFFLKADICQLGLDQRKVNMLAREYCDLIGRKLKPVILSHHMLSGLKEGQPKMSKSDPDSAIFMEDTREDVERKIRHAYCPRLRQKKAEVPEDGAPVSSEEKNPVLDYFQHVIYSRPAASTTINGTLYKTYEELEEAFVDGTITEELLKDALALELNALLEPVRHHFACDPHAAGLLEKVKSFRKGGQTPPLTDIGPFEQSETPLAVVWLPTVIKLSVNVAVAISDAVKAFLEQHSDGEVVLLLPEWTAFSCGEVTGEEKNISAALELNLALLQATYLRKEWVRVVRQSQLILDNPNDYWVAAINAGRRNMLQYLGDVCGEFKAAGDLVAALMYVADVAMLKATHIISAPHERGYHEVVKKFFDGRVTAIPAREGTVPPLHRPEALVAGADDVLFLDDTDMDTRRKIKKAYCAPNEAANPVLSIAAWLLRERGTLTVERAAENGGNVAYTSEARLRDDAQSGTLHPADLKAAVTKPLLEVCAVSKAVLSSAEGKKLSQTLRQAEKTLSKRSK

[7] = molecular target: T4, Tyrosyl-tRNA synthetase, putative (Trypanosoma cruzi (strain CL Brener)); assay: Trypanosoma cruzi tyrosyl tRNA synthetase (TcYRS) SOP; assay type: functional; details: 30 µM
[8] = molecular target: Chromo domain-containing protein 1 (Saccharomyces cerevisiae (strain ATCC 204508 / S288c) (Baker's yeast)) (UniProt P32657); assay: ScCHD-1 Enzyme Inhibition Assay; assay type: functional; details: 30 µM; further: in the data most compounds retested in dose-response had high values
Sequence of Chromo domain-containing protein 1 (Saccharomyces cerevisiae (strain ATCC 204508 / S288c) (Baker's yeast)) (P32657 whole entry, the tested form may be a part): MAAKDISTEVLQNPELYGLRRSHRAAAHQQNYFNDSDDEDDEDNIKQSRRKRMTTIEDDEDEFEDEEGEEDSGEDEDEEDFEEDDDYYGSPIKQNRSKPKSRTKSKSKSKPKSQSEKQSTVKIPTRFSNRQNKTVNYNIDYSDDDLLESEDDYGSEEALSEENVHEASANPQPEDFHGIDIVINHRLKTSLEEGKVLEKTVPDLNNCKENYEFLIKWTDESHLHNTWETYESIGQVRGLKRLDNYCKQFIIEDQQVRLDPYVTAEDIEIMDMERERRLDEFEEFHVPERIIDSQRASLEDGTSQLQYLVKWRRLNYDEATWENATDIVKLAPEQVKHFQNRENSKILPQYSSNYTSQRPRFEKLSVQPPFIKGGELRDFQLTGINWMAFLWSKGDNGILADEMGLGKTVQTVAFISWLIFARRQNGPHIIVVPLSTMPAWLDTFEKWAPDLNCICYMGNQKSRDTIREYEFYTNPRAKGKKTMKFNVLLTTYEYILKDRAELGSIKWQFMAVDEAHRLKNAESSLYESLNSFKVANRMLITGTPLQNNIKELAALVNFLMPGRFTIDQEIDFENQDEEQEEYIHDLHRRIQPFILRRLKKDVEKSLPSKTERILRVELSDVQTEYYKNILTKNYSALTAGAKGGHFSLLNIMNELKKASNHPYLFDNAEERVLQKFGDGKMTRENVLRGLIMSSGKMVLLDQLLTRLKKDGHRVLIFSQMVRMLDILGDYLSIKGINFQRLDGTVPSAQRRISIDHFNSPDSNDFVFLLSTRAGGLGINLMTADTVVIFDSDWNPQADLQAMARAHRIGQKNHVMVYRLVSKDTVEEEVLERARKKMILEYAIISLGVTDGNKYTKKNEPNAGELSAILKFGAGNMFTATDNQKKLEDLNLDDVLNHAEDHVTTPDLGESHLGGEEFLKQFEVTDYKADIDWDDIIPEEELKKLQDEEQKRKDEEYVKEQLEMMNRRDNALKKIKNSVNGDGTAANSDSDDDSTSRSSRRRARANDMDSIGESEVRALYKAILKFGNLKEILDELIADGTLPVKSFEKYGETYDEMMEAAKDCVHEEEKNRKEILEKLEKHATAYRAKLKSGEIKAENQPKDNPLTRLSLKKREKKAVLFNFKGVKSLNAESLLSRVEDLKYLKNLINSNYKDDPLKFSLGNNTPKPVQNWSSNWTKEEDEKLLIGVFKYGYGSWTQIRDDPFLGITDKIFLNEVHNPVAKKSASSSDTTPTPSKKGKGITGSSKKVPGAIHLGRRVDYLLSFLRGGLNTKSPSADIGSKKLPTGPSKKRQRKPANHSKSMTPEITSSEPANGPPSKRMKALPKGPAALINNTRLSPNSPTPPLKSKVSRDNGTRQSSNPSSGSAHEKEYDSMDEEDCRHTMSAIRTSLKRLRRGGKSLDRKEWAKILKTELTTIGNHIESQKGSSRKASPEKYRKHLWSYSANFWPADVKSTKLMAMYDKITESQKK

Sequence of Sialic acid-binding Ig-like lectin 9 (Homo sapiens) (Q9Y336 whole entry): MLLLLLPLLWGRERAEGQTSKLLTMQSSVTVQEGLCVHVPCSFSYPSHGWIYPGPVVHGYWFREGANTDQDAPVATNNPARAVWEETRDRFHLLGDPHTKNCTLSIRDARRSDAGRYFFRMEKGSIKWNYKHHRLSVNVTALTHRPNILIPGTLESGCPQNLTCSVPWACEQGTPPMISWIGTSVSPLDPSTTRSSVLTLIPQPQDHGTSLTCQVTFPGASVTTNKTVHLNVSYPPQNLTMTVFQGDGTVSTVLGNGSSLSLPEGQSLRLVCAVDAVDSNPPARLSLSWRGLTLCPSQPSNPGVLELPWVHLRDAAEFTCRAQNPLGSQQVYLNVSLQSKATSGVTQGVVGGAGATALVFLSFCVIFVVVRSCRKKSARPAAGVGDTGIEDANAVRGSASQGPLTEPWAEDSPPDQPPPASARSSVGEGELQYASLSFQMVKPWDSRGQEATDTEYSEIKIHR
Sequence of Protein translocase subunit SecA (Escherichia coli (strain K12)) (P10408 whole entry): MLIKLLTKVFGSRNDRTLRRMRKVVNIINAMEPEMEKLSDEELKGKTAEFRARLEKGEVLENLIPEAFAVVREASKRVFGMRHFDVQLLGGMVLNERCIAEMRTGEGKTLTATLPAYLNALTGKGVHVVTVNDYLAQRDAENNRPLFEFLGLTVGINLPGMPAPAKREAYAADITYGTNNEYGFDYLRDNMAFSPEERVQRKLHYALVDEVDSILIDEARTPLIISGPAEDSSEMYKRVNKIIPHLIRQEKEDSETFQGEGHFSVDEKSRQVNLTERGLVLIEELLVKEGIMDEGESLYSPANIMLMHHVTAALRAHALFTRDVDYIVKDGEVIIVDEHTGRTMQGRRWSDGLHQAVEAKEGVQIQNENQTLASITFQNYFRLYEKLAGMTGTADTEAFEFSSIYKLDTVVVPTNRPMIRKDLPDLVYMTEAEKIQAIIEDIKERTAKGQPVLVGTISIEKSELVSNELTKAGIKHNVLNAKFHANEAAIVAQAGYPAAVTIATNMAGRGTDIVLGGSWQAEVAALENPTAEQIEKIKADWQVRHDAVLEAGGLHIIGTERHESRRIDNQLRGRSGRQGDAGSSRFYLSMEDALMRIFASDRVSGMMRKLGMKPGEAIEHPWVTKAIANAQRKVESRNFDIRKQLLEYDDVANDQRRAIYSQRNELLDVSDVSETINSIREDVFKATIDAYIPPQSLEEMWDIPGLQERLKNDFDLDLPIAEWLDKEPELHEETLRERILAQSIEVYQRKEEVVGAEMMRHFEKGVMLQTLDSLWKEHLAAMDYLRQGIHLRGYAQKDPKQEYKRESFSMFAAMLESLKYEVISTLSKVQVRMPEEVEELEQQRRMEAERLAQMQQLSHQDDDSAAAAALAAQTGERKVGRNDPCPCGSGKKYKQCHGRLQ

| Structure (SMILES) | Percent Effect [1] | Percent Effect [2] | Percent Effect [3] | Percent Effect (Trypanosoma cruzi) | Percent Effect [4] | Percent Effect [5] | Percent Effect (Homo sapiens) | Percent Effect [6] | Percent Effect [7] | Percent Effect [8] |
| --- | --- | --- | --- | --- | --- | --- | --- | --- | --- | --- |
| O=C(Cn1cccnc1=O)NCCc1ccc2c(c1)OCCO2 | -2.08% | 16% | -6.16% | -5.22% | 1.77% | 18.9% | 9.16% | 1.58% | 7.69% | -8.6% |
| CC(C)Cc1nc(OCC(N)=O)c(C#N)c2c1CCC2 | -2.5% | 5.41% | 10.8% | -9.99% | 1.75% | 19.4% | 20.7% | 3.72% | 7.32% | -3.73% |
| COCCN1CCCC1c1nccnc1Nc1nc(C)cs1 (stereo not given) | -2.72% | 12% | 5.33% | -2.56% | 3.98% | 7.55% | 21.3% | 9.52% | 15% | -24.9% |
| Cn1cc(CC(=O)N2CCC(Nc3cccnn3)CC2)c2ccccc21 | -3.59% | 18.2% | 3.22% | 3.73% | -7.99% | 5.96% | 4.59% | 7.84% | 32.9% | -10.9% |
| Cc1nn(C)cc1-c1cc(C(F)(F)F)c2c(C)nn(CC(=O)O)c2n1 | 0.552% | 14.7% | -7.53% | -2.56% | -0.885% | 7.72% | 24.1% | -1.06% | 0% | -17.3% |
| c1cn2c(n1)CN(CC1CC1)CC(CN1CCOCC1)C2 (stereo not given) | -6.5% | 9.09% | 6.06% | -2.24% | -2.43% | 11% | -10.6% | 17.4% | 12.8% | 0.532% |
| CC(C(=O)Nc1ncccn1)N1CCCN(c2nccs2)CC1 (stereo not given) | -0.557% | 15.4% | -8.35% | -7.04% | 2.05% | 14.8% | 22.9% | 4.31% | 1.21% | -2.28% |
| COc1ccc(-n2ncc(C(=O)NCC3COC(C)(C)O3)c2N)cc1 (stereo not given) | 97.8% | 14.7% | -6.21% | -0.592% | 1.33% | 14.8% | 15.7% | 1.06% | 5% | -19.9% |
| NC(=O)c1cc(C2CCCN(CCc3ccccn3)C2)n[nH]1 (stereo not given) | -0.145% | -12.8% | -3.53% | 3.29% | 4.1% | -3.67% | 2.63% | 3.35% | -1.21% | -1.37% |
| CN(Cc1ccc2c(c1)OCCO2)C(=O)Cn1cccnc1=O | -4.28% | 10.7% | -2.28% | 3.41% | 1.33% | 16% | 6.87% | 6.84% | 12.8% | -8.2% |
| Cc1oncc1C(=O)NCc1cc(=O)n2c(n1)CN(C)CCC2 | -1.85% | 6.49% | -2.27% | -8.28% | 4.86% | 24.6% | 12.2% | 2.63% | 12.8% | -1.21% |
| Cc1ccc(N2CCCN(C(=O)c3c(C)oc(C)c3C)CC2)nn1 | -6.08% | 18.7% | 5.84% | 2.61% | -0.887% | 9.92% | 4.96% | 4.74% | 15.4% | -6.9% |
| COc1c(C2CCCN2Cc2c(C)noc2C)c(C)nn1C (stereo not given) | -5.49% | -2.67% | 0.668% | 5.82% | 1.33% | 6.19% | -12.5% | 0.526% | 5.13% | -8.53% |
| CC1CN(c2ccc(CNC(=O)c3ccn(C)c(=O)c3)cn2)CCO1 (stereo not given) | -4.46% | 16% | 0.777% | 1.61% | 5.32% | 7.72% | 6.29% | 3.68% | 15.4% | -8.09% |
| O=C1NCC2(CCCN(Cc3ccc(Cl)s3)C2)Oc2ccccc21 (stereo not given) | -1.75% | 20% | 4.75% | 1.18% | -1.33% | 10.3% | 12.7% | 4.23% | 20% | -28.8% |
| Cn1nc2c(cc1=O)CN(Cc1nnc(-c3ccc(F)cc3)o1)CC2 | -0.335% | 7.69% | -9.64% | -6.48% | 7.79% | 6.23% | 30.1% | 0.478% | 6.02% | -4.76% |
| CS(=O)(=O)c1cccc(C(N)c2ccc(F)c(F)c2)c1 (stereo not given) | -6.37% | 5.33% | 1.99% | -2.81% | -2.66% | 4.16% | 23.5% | 7.89% | 15.4% | -9.26% |
| Cc1c(F)cc(C(=O)O)cc1S(=O)(=O)Nc1ccc2c(c1)OCCO2 | -4.72% | 5.13% | 0.878% | 7.42% | -4.51% | 2.82% | -3.86% | -5.26% | 1.21% | -2.48% |
| Cc1cccc(C(=O)N2CCC(Cc3cnc4[nH]ccc4c3)CC2)n1 | -4.68% | 12% | -0.292% | -3.35% | 4.42% | 9.2% | 2.32% | 3.17% | 7.5% | -24.1% |
| Cc1nc(C)c(C(=O)NCCNc2ncccc2C#N)s1 | -0.152% | 31.2% | 1.1% | 5.41% | -5.94% | 18.4% | 7.44% | 6.86% | 28.2% | -11.7% |

Source: ChEMBL document CHEMBL3988442, “University of Dundee, Small-Polar-MMV Screening Library” (2021)
